According to PubChem BioAssay (NCI):
The panel holds about 79,000 compounds, 15% with a hit somewhere; the sample as a whole holds those more often. The source made the active and inactive calls. Rule as the data show it: active = growth inhibition above about 70%; inactive = the rest.

Legend:
[1] = NCI Yeast Anticancer Drug Screen. Data for the mec2-1 strain (AID 157); conditions: S. cerevisiae mec2-1 strain, active compounds read high
Summary of the method: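 Growth inhibition is read against vehicle-treated controls after compound exposure of the mec2-1 yeast strain, which is defective in DNA damage repair or cell cycle control.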

[2] = NCI Yeast Anticancer Drug Screen. Data for the rad14 strain (AID 159);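 also: 0% = growth of vehicle-treated control cultures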; conditions: S. cerevisiae rad14 strain growth inhibition, active compounds read high
Summary of the method: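 Growth inhibition vs vehicle controls; genetically altered yeast strain (DNA damage repair defect) treated with test compounds.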

[3] = NCI Yeast Anticancer Drug Screen. Data for the sgs1 mgt1 strain (AID 161);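 also: 0% = growth of cultures given vehicle only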; conditions: S. cerevisiae sgs1 mgt1 strain, active compounds read high
Summary of the method: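 Percent growth inhibition was derived by comparing compound-exposed mutant yeast with vehicle-exposed cultures. The strain carries alterations in DNA damage repair.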

[4] = NCI Yeast Anticancer Drug Screen. Data for the cln2 rad14 strain (AID 165);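 also: 0% = growth equal to vehicle treated cultures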; conditions: S. cerevisiae cln2 rad14 strain, active compounds read high
Summary of the method: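 Growth inhibition, relative to vehicle-treated controls, is the read-out. The test organism is a yeast strain with defined genetic alterations, cln2 rad14.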

[5] = NCI Yeast Anticancer Drug Screen. Data for the bub3 strain (AID 167); conditions: S. cerevisiae bub3 mutant strain, active compounds read high
Summary of the method: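 Readout: yeast growth inhibition, expressed relative to vehicle-only wells. The test organism is a mutant strain from a panel with lesions in DNA repair or checkpoint genes.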

[6] = NCI Yeast Anticancer Drug Screen. Data for the wt2 strain (AID 169);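 also: 0% = growth of vehicle-treated yeast cultures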; conditions: S. cerevisiae wt2 strain growth inhibition, active compounds read high
Summary of the method: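 Compound exposure of yeast; growth compared with vehicle controls; inhibition reported.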

[7] = NCI Yeast Anticancer Drug Screen. Data for the mlh1 strain (AID 171);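 also: 0% = growth of vehicle-treated control cultures of the same strain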; conditions: S. cerevisiae mlh1 strain growth inhibition, active compounds read high
Summary of the method: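 Compounds are applied to a genetically altered yeast strain, and its growth is compared with that of vehicle-treated cultures to give percent inhibition.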

[8] = NCI Yeast Anticancer Drug Screen. Data for the sgs1 strain (AID 173);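 also: 0% = growth of vehicle-only control cultures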; conditions: S. cerevisiae sgs1 mutant, active compounds read high
Summary of the method: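 Compounds applied to genetically altered yeast; growth compared with vehicle-treated cultures to give % inhibition.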

[9] = NCI Yeast Anticancer Drug Screen. Data for the mlh1 rad18 strain (AID 175); conditions: S. cerevisiae mlh1 rad18 strain growth inhibition, active compounds read high
Summary of the method: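 Cells of a genetically altered yeast strain, deficient in DNA damage repair, were treated with compound. Their growth was then compared with that of vehicle-treated cultures to give inhibition.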

[10] = NCI Yeast Anticancer Drug Screen. Data for the rad18 strain (AID 177); conditions: S. cerevisiae rad18 mutant growth inhibition, active compounds read high
Summary of the method: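 Compounds are applied to a repair-deficient yeast strain, and growth is compared with that of vehicle-treated cultures to give percent inhibition.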

[11] = NCI Yeast Anticancer Drug Screen. Data for the wt1 strain (AID 149);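 also: 0% = growth of vehicle-treated wt1 cultures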; conditions: S. cerevisiae wt1 strain (SPY 50644) growth inhibition, active compounds read high
Summary of the method: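 Growth inhibition read against vehicle controls after compound exposure of the wt1 yeast strain.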

[12] = NCI Yeast Anticancer Drug Screen. Data for the rad50EPP+ strain (AID 151);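 also: 0% = growth of vehicle-treated control cultures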; conditions: S. cerevisiae rad50 mutant strain, active compounds read high
Summary of the method: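 rad50EPP+ yeast treated with test compounds. Readout: growth vs vehicle control.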

[13] = NCI Yeast Anticancer Drug Screen. Data for the mgt1 strain (AID 153); conditions: S. cerevisiae mgt1 mutant growth inhibition, active compounds read high
Summary of the method: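 Growth inhibition relative to vehicle controls was scored for the mgt1 yeast strain after compound exposure.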

[14] = NCI Yeast Anticancer Drug Screen. Data for the rad50 strain (AID 155);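 also: 0% = growth of vehicle-only cultures of the same strain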; conditions: S. cerevisiae rad50 strain growth inhibition, active compounds read high
Summary of the method: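 Readout: growth inhibition relative to vehicle-treated cultures. Compound exposure was carried out in a genetically defined yeast strain deficient in DNA damage repair.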

[15] = NCI Yeast Anticancer Drug Screen. Data for the CLN2oe strain (AID 163);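 also: 0% = growth of vehicle-only control cultures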; conditions: S. cerevisiae CLN2oe strain, active compounds read high
Summary of the method: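 Compound-treated yeast; growth vs vehicle ctrl = % inhibition. Genetically altered strain (cell-cycle control).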

[16] = at 5.0 µM (retest, dose inferred, filed as 0.5)
[17] = at 50.0 µM (retest, dose inferred, filed as 5.0)

Measured: growth inhibition

O=C(Nc1cc(Cl)ccc1Cl)C(Cl)(Cl)Cl
active: [9]; [17] 70%
inactive: [1]; at 100.0 µM 25% | [2]; at 1.2 µM 3% | [2]; at 3.7 µM 6% | [2]; at 11.0 µM 13% | [2]; at 33.0 µM 21% | [2]; at 100.0 µM 30% | [3]; [16] 1% | [3]; [17] 32% | [3]; at 50.0 µM 24.1% | [4]; [16] 32% | [4]; [17] -6% | [4]; at 50.0 µM -52.4% | [5]; at 1.2 µM -1% | [5]; at 3.7 µM 3% | [5]; [16] -11% | [5]; at 11.0 µM 8% | [5]; at 33.0 µM 10% | [5]; [17] 31% | [5]; at 50.0 µM 28.1% | [5]; at 100.0 µM 12% | [6]; at 1.2 µM 1% | [6]; at 3.7 µM 2% | [6]; at 11.0 µM 5% | [6]; at 33.0 µM 3% | [6]; at 100.0 µM 6% | [7]; at 1.2 µM 1% | [7]; at 3.7 µM 4% | [7]; at 11.0 µM 5% | [7]; at 33.0 µM 12% | [7]; at 100.0 µM 20% | [8]; at 1.2 µM 1% | [8]; at 3.7 µM 3% | [8]; at 11.0 µM 7% | [8]; at 33.0 µM 10% | [8]; at 100.0 µM 19% | [9]; [16] -1% | [9]; at 50.0 µM 63.6% | [10]; at 1.2 µM 2% | [10]; at 3.7 µM 4% | [10]; at 11.0 µM 16% | [10]; at 33.0 µM 23% | [10]; at 100.0 µM 31%

CN(N=O)C(=O)NNC(=O)N(C)N=O
inactive: [11]; at 1.2 µM 0% | [11]; at 3.7 µM 1% | [11]; at 11.0 µM 5% | [11]; at 33.0 µM 16% | [11]; at 100.0 µM 38% | [12]; at 1.2 µM 3% | [12]; at 3.7 µM 16% | [12]; at 11.0 µM 62% | [13]; at 1.2 µM 9% | [13]; at 3.7 µM 28% | [13]; at 11.0 µM 51% | [14]; at 1.2 µM 6% | [14]; at 3.7 µM 23% | [14]; [16] 21% | [14]; at 11.0 µM 56% | [1]; at 1.2 µM -2% | [1]; at 3.7 µM 3% | [1]; [16] 10% | [1]; at 11.0 µM 22% | [1]; at 33.0 µM 61% | [1]; at 50.0 µM 38.2% | [2]; at 1.2 µM -2% | [2]; at 3.7 µM 18% | [2]; at 11.0 µM 5% | [2]; at 33.0 µM 22% | [2]; at 100.0 µM 57% | [15]; at 1.2 µM -5% | [15]; at 3.7 µM -4% | [15]; at 11.0 µM -7% | [15]; at 33.0 µM 11% | [15]; at 100.0 µM 41% | [4]; [16] -32% | [4]; [17] 18% | [4]; at 50.0 µM 11.7% | [5]; at 1.2 µM -9% | [5]; at 3.7 µM 5% | [5]; [16] -11% | [5]; at 11.0 µM -6% | [5]; at 33.0 µM 15% | [5]; [17] 27% | [5]; at 50.0 µM 1.9% | [5]; at 100.0 µM 39% | [6]; at 1.2 µM -3% | [6]; at 3.7 µM -2% | [6]; at 11.0 µM 1% | [6]; at 33.0 µM 16% | [6]; at 100.0 µM 49% | [7]; at 1.2 µM -1% | [7]; at 3.7 µM -3% | [7]; at 11.0 µM 7% | [7]; at 33.0 µM 31% | [7]; at 100.0 µM 68% | [8]; at 1.2 µM 11% | [8]; at 3.7 µM 26% | [8]; at 11.0 µM 52% | [9]; [16] 6% | [9]; at 50.0 µM 67%
active: [12]; at 33.0 µM 93% | [12]; at 100.0 µM 95% | [13]; at 33.0 µM 88% | [13]; at 100.0 µM 96% | [14]; at 33.0 µM 92% | [14]; [17] 95% | [14]; at 50.0 µM 94.9% | [14]; at 100.0 µM 96% | [1]; [17] 85% | [1]; at 100.0 µM 96% | [3]; [16] 74% | [3]; [17] 96% | [3]; at 50.0 µM 91.6% | [8]; at 33.0 µM 81% | [8]; at 100.0 µM 91% | [9]; [17] 89% | [10]; at 1.2 µM 71% | [10]; at 3.7 µM 95% | [10]; at 11.0 µM 96% | [10]; at 33.0 µM 96% | [10]; at 100.0 µM 96%
